Among the data in PubChem BioAssay (NCI) are growth values, retold here.

Assay in all cases: NCI-60 one-dose screen, 48 h (100 = growth as untreated, 0 = no growth, -100 = all killed)
Details in all cases: 10 µM unless noted

In test [1] the test system is SR leukemia.
In test [2] the test system is RPMI-8226 leukemia.
For test [3], the system named is OVCAR-8 ovarian.
Test [4] has as its system OVCAR-5 ovarian.
For test [5], the system named is OVCAR-4 ovarian.
Test [6] deals with SK-OV-3 ovarian.
Test [7] concerns IGROV1 ovarian.
The test system of test [8] is OVCAR-3 ovarian.
The subject of test [9] is HS 578T breast.
Test [10] has as its system NCI/ADR-RES ovarian.
Test [11] relates to T-47D breast.
In test [12] the test system is BT-549 breast.
Test [13] deals with MDA-MB-435 melanoma.
Test [14] concerns SW-620 colon.
The subject of test [15] is MCF7 breast.
Test [16] deals with HCT-116 colon.
The test system of test [17] is HCC-2998 colon.
The subject of test [18] is KM12 colon.
The test system of test [19] is MDA-MB-468 breast.

About 83,000 compounds went through this panel and 20% of them were active in at least one assay; those are over-represented in the sample as a whole.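 Interpretation: 100, growth as untreated; towards 0, rising growth inhibition; 0, no net growth; 0 to -100, cell death. Compounds scoring below 10 were considered active.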 Values without a mark were called inactive. The source made the active and inactive calls.

For the molecule `CC(=O)Nc1cccc(-c2nc3cc(-c4ccc(O)cc4)ccc3n2C)c1`, the growth in test [1] is 59%; in test [2], 28.4%; in test [3], 22.2%; in [4] it was 93.6%; in [5] it was 20.9%; in [6], 77.5%. Further, the growth in test [7] is 51.7%; in test [8] it was 31.3%; in test [9], 56.1%; in test [10], 65.2%; in [11], 9.44% (active); in test [12] it was -8.08% (active). For the same molecule, the growth is 11.1% in test [13]; 79.3% in test [14]; 6.65% (active) in test [15]; 45.7% in test [16]; 88.2% in [17]; 37.5% in [18].

As to `CC1(C)CC[C@]2(C(=O)O)CC[C@]3(C)C(=CCC4[C@@]5(C)C[C@@H](O)[C@@H]6OC(c7ccccc7F)OC[C@@]6(C)C5CC[C@]43C)C2C1` (stereo partly drawn), the growth is 7.37% (active) in test [1]; 10% in test [2]; 12% in test [3]; 28.2% in [4]; 30.7% in test [5]; 12.7% in test [6]. For the same molecule, the growth in [7] was 20%; in test [8], -11% (active); in test [9], 21.6%; in test [10], 6.19% (active); in [11], 21.3%; in test [12], -15.9% (active). The growth is 17.4% in [13]; 14.6% in [14]; 4.83% (active) in test [15]; -0.989% (active) in test [16]; 11.1% in [17]; 7.3% (active) in test [18]. In addition, the growth in [19] is 5.82% (active).

`C=C1CCC2C3(C)COC(c4ccccc4)OC3CCC2(C)C1CC(NCc1ccccc1)C1=CCOC1=O` (stereo not drawn): the growth in test [1] was 68.6%; in [2], 34.1%; in test [3] it was 82.9%; in test [4] it was 87.5%; in [5], 82.8%; in [6] it was 79.9%. Further, the growth in test [7] is 90.6%; in test [8], 83%; in test [9], 78%; in test [10], 77.7%; in [11], 63.6%; in test [12], 73.4%. The growth in test [13] is 85%; in test [14] it was 89.8%; in [15], 70.2%; in test [16] it was 69%; in test [17] it was 81.2%; in test [18], 85.6%.

Consider `CCOP(=O)(OCCCl)c1nc(-c2ccc(C)cc2)oc1NCc1ccccc1` (stereo not drawn), for which the growth is 66.8% in [1]; 43.2% in [2]; 78.7% in test [3]; 98.4% in test [4]; 68.3% in [5]; 91% in [6]. Besides, the growth in test [7] is 62.4%; in test [8] it was 75%; in [9], 74.6%; in [10] it was 63.8%; in test [11], 48.1%; in [12] it was 92%. The growth in test [13] is 87.2%; in test [14], 86.5%; in [15], 50.3%; in test [16], 63.3%; in [17] it was 94.6%; in [18], 77.6%. Moreover, the growth in [19] is 62.9%.

Consider `Cn1cc(-c2nc(N)nnc2-c2c[nH]c3ccc(Br)cc23)c2cc(Br)cnc21`, for which the growth in test [1] was -17.2% (active); in test [2], -12% (active); in test [3], 1.57% (active); in [4] it was 21.8%; in test [5], 32.8%; in test [6], 9.61% (active). For the same molecule, the growth in [7] is 14.2%; in test [8] it was 0.628% (active); in test [9] it was 30.2%; in test [10], 12.5%; in test [11], 34.6%; in test [12] it was -33.4% (active). For the same molecule, the growth in test [13] is -20.8% (active); in test [14], 20.8%; in test [15], 3.81% (active); in [16], -37.1% (active); in [17], 1.16% (active); in test [18] it was 5.44% (active). Further, the growth in test [19] was 1.62% (active).

Consider `S=C(NCCc1ccccc1)Nc1ccc(OCc2nc3ccccc3[nH]2)cc1`, for which the growth in [1] was 95.7%; in test [2], 101%; in [3] it was 102%; in [4], 105%; in [5], 108%; in test [6], 99.4%. The growth is 113% in [7]; 112% in test [8]; 109% in test [9]; 110% in [10]; 103% in test [11]; 109% in test [12]. The growth in test [13] is 105%; in [14], 107%; in [15], 95.3%; in [16], 103%; in test [17], 114%; in test [18], 103%.

Take `COc1cc(C2CC(c3cc(OC)c(OC)c(OC)c3)=Nc3c(N)nc(N)nc3N2)ccc1Oc1nc(NCCO)nc(N2CCOCC2)n1` (stereo not drawn): the growth in test [1] was 93.1%; in test [2], 95.5%; in test [3], 99.9%; in test [4], 106%; in [5], 107%; in [6], 104%. Moreover, the growth in [7] was 104%; in test [8], 107%; in test [9] it was 95%; in test [10] it was 97.6%; in [11], 90.3%; in test [12], 116%. For the same molecule, the growth is 100% in [13]; 103% in test [14]; 87.4% in test [15]; 100% in [16]; 115% in [17]; 99.9% in test [18].

For the molecule `CC(=O)OC[C@@]1(C)C2CC[C@]3(C)C(CC=C4C5CC(C)(C)CC[C@]5(C(=O)Nc5ccc(Br)cc5)CC[C@]43C)[C@@]2(C)C[C@@H](OC(C)=O)[C@@H]1OC(C)=O` (stereo partly drawn), the growth in [1] is 32%; in [2], 14.5%; in [3], 35.9%; in test [4] it was 92.8%; in test [5], 42%; in [6] it was 44%. Further, the growth in test [7] is 57.3%; in [8], 45%; in test [9], 80.5%; in [10], 42.5%; in test [11], 16.5%; in [12], 43.7%. The growth was 47.8% in test [13]; 39.9% in test [14]; 28.2% in [15]; 24.6% in test [16]; 38% in test [17]; 46.4% in test [18]. The growth in test [19] is 4.65% (active).
